This is a sample that favours compounds with a hit; in the whole collection about 0.89% have one here.
BJeLR viability – lowers viability of BJeLR cells | BJeLR fibroblasts viability, CellTiterGlo ATP luminescence, 48 h; HRASV12, hTERT and SV40 LT/ST transformed | viability loss activity score, % (test concentration not listed) | 30,000 compounds, 0.64% hits; in the data active means viability loss activity score above about 50%;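 further: higher score means fewer live cells and less ATP luminescence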
A1 inhib – A1 inhibition | MEF A1-2A-BIM cells, caspase-Glo luminescence, 3 h; percent of clofoctol signal, DMSO as zero | caspase activation, % (concentration not given with the values) | 21,000 compounds, 0.51% hits;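 active means most replicate scores above 10, or exactly half above 10 with mean activity above 10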;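 further: effector caspase 3 and 7 activity cleaving a DEVD luciferin substrate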
A number is an active result.

Results for CCc1ccc(CN2CCN(Cc3ccc(CC)cc3)CC2)cc1 ?
BJeLR viability: inactive; A1 inhib: inactive

Results for CO[C@H]1[C@H](O)[C@H](O[C@H]2CC[C@]3(C)C4CC[C@]5(C)C(C6=CC(=O)OC6)CC[C@]5(O)C4CC[C@@H]3C2)O[C@@H](C)[C@@H]1O (stereo partly drawn) ?
BJeLR viability: 111.3; A1 inhib: inactive

Results for Cc1[nH]c2ccccc2c1CCNCC(C)(C)C ?
BJeLR viability: inactive; A1 inhib: inactive

What do the screens show for `CCN(CC)CCc1c(C)c2ccc(O)cc2oc1=O`?
BJeLR viability: inactive; A1 inhib: inactive

How did COc1ccc(CC2C(=O)OCC2Cc2ccc3c(c2)OCO3)cc1OC (stereo not drawn) do in these assays?
BJeLR viability: inactive; A1 inhib: inactive

How did C[C@@H]1C[C@@H]([C@H](O)CC2CC(=O)NC(=O)C2)C(=O)[C@@H](C)C1 do in these assays?
BJeLR viability: 61; A1 inhib: inactive

What do the screens show for `CC1=CC2/C=C(\C)CCC(O)C(O)/C=C/C(=O)C23C(=O)NC(CC(C)C)C3C1C` (stereo not drawn)?
BJeLR viability: 95.6; A1 inhib: 77.1

How did C[C@@H]1O[C@@H](O[C@@H]2C=C3CCC4C(CC[C@]5(C)[C@@H](c6ccc(=O)oc6)CC[C@]45O)[C@@]3(C)CC2)[C@H](O)[C@H](O)[C@H]1O (stereo partly drawn) do in these assays?
BJeLR viability: 121.3; A1 inhib: inactive

Results for CC(C)N(C(=O)SCC(Cl)=C(Cl)Cl)C(C)C ?
BJeLR viability: inactive; A1 inhib: inactive

How did CCCC12CNCC(C)(CNC1)C2=O do in these assays?
BJeLR viability: inactive; A1 inhib: inactive

Results for CC1=CC2OC3[C@H](O)C[C@@](C)([C@]34CO4)[C@@]2(CO)[C@H](O)C1=O (stereo partly drawn) ?
BJeLR viability: 74; A1 inhib: inactive

How did O=C(c1cnn(-c2ccccc2)c1-n1cccc1)N1CCC2(CC1)OCCO2 do in these assays?
BJeLR viability: inactive; A1 inhib: inactive

Results for C/C=C(/C)C(=O)O[C@H]1C(C)=C2[C@H]([C@@H]1OC(=O)CCCCC)[C@@](C)(OC(C)=O)C[C@H](OC(=O)CCC)[C@@]1(O)[C@H]2OC(=O)[C@@]1(C)O ?
BJeLR viability: inactive; A1 inhib: inactive

Results for Cc1ccc(NC(=O)c2cccc(OC(=O)N(C)c3ccccc3)c2)cc1C ?
BJeLR viability: inactive; A1 inhib: inactive

What do the screens show for `COc1cccc(N2CCNCC2)c1`?
BJeLR viability: inactive

Results for CC(O)CN1CC2CC(C1)c1cccc(=O)n1C2 (stereo not drawn) ?
BJeLR viability: inactive; A1 inhib: inactive

Results for Cc1ccc(S(=O)(=O)N2CCCCC2)cc1C(=O)Oc1cccc2cccnc12 ?
BJeLR viability: inactive; A1 inhib: inactive

Results for CCOC(=O)C1=C(CN2CC=C(c3ccccc3)CC2)NC(=O)NC1c1ccc(OC)cc1 (stereo not drawn) ?
BJeLR viability: inactive; A1 inhib: inactive

What do the screens show for `CCC1(CC)OC(c2cccnc2)Nc2ccccc21` (stereo not drawn)?
BJeLR viability: inactive; A1 inhib: inactive

How did CN(C(=O)c1ccc(Cl)cc1)c1ccc(Cl)cc1C(=O)c1ccccc1 do in these assays?
BJeLR viability: inactive; A1 inhib: inactive

How did CC(C)Sc1nnc(OC(=O)N(C)C)n1-c1cccc(C(F)(F)F)c1 do in these assays?
BJeLR viability: inactive; A1 inhib: inactive

How did CC[C@@]1(O)C(=O)OCc2c1cc1n(c2=O)Cc2cc3c(O)cccc3nc2-1 do in these assays?
BJeLR viability: 107; A1 inhib: inactive

What do the screens show for `COc1ccc2c(c1OC)C(=O)O[C@H]2[C@@H]1c2cc3c(cc2CCN1C)OCO3`?
BJeLR viability: inactive; A1 inhib: inactive

Results for COc1cc2c(c(OC)c1OC)-c1cc3c(cc1[C@H](OC(C)=O)[C@H]1COC(=O)[C@@H]1C2)OCO3 ?
BJeLR viability: 60.1; A1 inhib: inactive

Results for OC[C@H]1O[C@@H](n2cnc3cc(Cl)c(Cl)cc32)C(O)[C@H]1O (stereo partly drawn) ?
BJeLR viability: inactive; A1 inhib: inactive

What do the screens show for `O=C(c1ccc2nc(N3CCCCC3)sc2c1)N1CCC2(CC1)OCCO2`?
BJeLR viability: inactive; A1 inhib: inactive

How did CNc1ccc2oc(C[C@@H]3OC4(CC[C@@H]3C)O[C@H](C(C)C(=O)c3ccc[nH]3)[C@H](C)C[C@H]4C)nc2c1C(=O)O (stereo partly drawn) do in these assays?
BJeLR viability: 72.5; A1 inhib: inactive

Results for CC(C)(C)c1cc(C=C(C#N)C#N)cc(Br)c1O ?
BJeLR viability: inactive; A1 inhib: inactive

How did CNc1ccccc1C(=O)O do in these assays?
BJeLR viability: inactive; A1 inhib: inactive

Results for CCC(C)N=Cc1c(O)[nH]c(=O)[nH]c1=O (stereo not drawn) ?
BJeLR viability: inactive; A1 inhib: inactive

Results for CCn1cnc2c(Nc3cccc(Cl)c3)nc(N[C@@H]3CCCC[C@@H]3N)nc21 ?
BJeLR viability: 57.3; A1 inhib: 26.1

Results for COC1CC(OC2CCC3(C)C(CCC4C3CCC3(C)C(C5=CC(=O)OC5)C(OC(C)=O)CC43O)C2)OC(C)C1OC1OC(COC2OC(CO)C(O)C(O)C2O)C(O)C(O)C1O (stereo not drawn) ?
BJeLR viability: 96.0; A1 inhib: inactive

Results for Cc1ccc(-c2nc(Cn3cc(C=C4C(=O)N(C)C(=O)N(C)C4=O)c4ccccc43)no2)cc1 ?
BJeLR viability: inactive

Results for CCCc1nc(-c2ccccn2)nc(OC(=O)N(C)C)c1Cc1c(F)cccc1Cl ?
BJeLR viability: inactive; A1 inhib: inactive

Results for O=[P+](c1ccccc1)c1ccccc1 ?
BJeLR viability: inactive; A1 inhib: inactive

Results for Cc1nc(-c2ccccc2)nc(OC(=O)N(C)C)c1Oc1cccc(C(F)(F)F)c1 ?
BJeLR viability: inactive; A1 inhib: inactive

How did C[C@@H]1O[C@@H](O[C@@H]2C=C3CC[C@@H]4C(CC[C@]5(C)[C@@H](c6ccc(=O)oc6)CC[C@]45O)[C@@]3(C)CC2)[C@H](O)[C@H](O)[C@H]1O (stereo partly drawn) do in these assays?
BJeLR viability: 99.2; A1 inhib: inactive

What do the screens show for `CC(=O)OC[C@]12C[C@H](O)C(C)=C[C@H]1O[C@@H]1[C@H](O)[C@@H](OC(C)=O)[C@@]2(C)[C@]12CO2`?
BJeLR viability: 118.7; A1 inhib: 13.3

Results for CCSc1nc2ccccc2c(=O)n1-c1cccc(OC)c1 ?
BJeLR viability: inactive; A1 inhib: inactive

Results for CN[C@@H]1C[C@@]2(C)O[C@@H]([C@@H]1OC)n1c3ccccc3c3c4c(c5c6ccccc6n2c5c31)C(=O)NC4 ?
BJeLR viability: 126.7; A1 inhib: 83.8

How did CC(=O)OC1CCC2(C)C(=CCC3C4CCC(=O)C4(C)CCC32)C1 (stereo not drawn) do in these assays?
BJeLR viability: inactive; A1 inhib: inactive

What do the screens show for `N#CC(c1ccccc1)c1ccccc1`?
BJeLR viability: inactive; A1 inhib: inactive

What do the screens show for `COc1cccc(OC)c1C1=NCC(=O)Nc2c1oc1ccc(Br)cc21`?
BJeLR viability: 55; A1 inhib: inactive

From PubChem BioAssay
